From PubChem BioAssay (Tox21) come the findings set out here.

Inconclusive results are not listed. The source made the active and inactive calls. The call rests on the fitted dose curve; in most records, active means well fitted activation curve with a large enough effect in the signal ratio in the repeat runs, with a control signal flat (not every such curve was filed as active); inconclusive means weak or mixed curves, or effect the other way; inactive means no such curve, though single readings can be large or run the other way; the % refers to the signal ratio.
On the % scale 0 is the no-effect control and ±100 the full control effect.

Androgen receptor (Homo sapiens), sequence (P10275 whole entry, looked up): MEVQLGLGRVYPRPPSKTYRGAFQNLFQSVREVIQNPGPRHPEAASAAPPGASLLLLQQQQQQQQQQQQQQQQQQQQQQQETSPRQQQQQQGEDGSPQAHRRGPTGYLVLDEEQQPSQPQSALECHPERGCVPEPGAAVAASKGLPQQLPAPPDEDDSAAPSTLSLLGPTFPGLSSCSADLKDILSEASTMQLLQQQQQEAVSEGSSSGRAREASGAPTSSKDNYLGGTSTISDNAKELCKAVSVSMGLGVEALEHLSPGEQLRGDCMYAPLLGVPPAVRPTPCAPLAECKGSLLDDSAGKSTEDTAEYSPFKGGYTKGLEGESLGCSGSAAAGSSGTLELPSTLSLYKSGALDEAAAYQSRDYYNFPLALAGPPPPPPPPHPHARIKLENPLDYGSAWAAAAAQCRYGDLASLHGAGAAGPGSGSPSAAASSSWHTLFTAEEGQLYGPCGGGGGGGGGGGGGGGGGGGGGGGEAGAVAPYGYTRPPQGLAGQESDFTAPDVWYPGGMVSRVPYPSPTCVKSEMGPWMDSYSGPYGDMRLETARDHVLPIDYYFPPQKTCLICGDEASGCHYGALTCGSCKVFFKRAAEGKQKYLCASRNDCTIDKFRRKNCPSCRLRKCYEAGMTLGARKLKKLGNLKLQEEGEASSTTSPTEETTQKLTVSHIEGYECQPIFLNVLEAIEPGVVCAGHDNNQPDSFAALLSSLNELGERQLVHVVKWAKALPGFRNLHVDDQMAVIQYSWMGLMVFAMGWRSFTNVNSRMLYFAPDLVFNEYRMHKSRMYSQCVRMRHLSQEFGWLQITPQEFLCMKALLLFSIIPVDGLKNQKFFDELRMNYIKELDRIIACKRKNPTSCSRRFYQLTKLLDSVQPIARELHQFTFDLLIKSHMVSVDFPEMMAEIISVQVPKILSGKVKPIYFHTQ

In the experiment the target is Androgen receptor (Homo sapiens) (UniProt P10275). The experiment can be described thus: qHTS assay to identify small molecule agonists of the androgen receptor (AR) signaling pathway (AID 743036). To be noted: HEK293 AR-UAS-bla GripTite, beta-lactamase FRET ratio, 16 h; series mostly up to 62.4 µM; activation: at the top concentration. An excerpt:
U.S. Tox21 Program National Center for Advancing Translational Sciences [NCATS] NIH Chemical Genomics Center [NCGC] U.S. Environmental Protection Agency [EPA] National Institutes of Environmental Health Sciences [NIEHS] National Toxicology Program [NTP] U.S. Food and Drug Administration [FDA] Tox21 Assay Overview: Androgen receptor (AR), a nuclear hormone receptor, plays a critical role in AR-dependent prostate cancer and other androgen related diseases. Endocrine disrupting chemicals (EDCs) and their interactions with steroid hormone receptors like AR may cause disruption of normal endocrine function as well as interfere with metabolic homeostasis, reproduction, developmental and behavioral functions. To identify the compounds that activate AR signaling, GeneBLAzer AR-UAS-bla-GripTite cell line (Invitrogen, Carlsbad, CA, USA) containing a beta-lactamase reporter gene under the control of an Upstream Activator Sequence (UAS) stably integrated into HEK293 cells was used to screen the Tox21 10K compound library.
Tox21 Assay Protocol Summary: AR-bla cells were dispensed at 2,000 cells/6 uL/well of assay medium into black wall/clear-bottom 1536-well plates using a Multidrop Combi (ThermoFisher Scientific, Waltham, MA) dispenser. After the assay plates were incubated at 37C and 5% CO2 for 4 h, 23 nL of compounds dissolved in DMSO, positive controls or DMSO only was transferred to the assay plate by a Pintool station (Kalypsys, San Diego, CA). The plates were incubated at 37C and 5% CO2 for 16 h. Then 1 uL of LiveBLAzerTM B/G FRET substrate was added using a Bioraptr Flying Reagent Dispenser (FRD) workstation (Beckman Coulter, Indianapolis, IN, USA). The plates were incubated at room temperature for 2 h, and fluorescence intensity was measured by an Envision plate reader (PerkinElmer, Shelton, CT).
On the technique in general: qHTS replaces the single test concentration by a dilution series.
For the compound `C#CCN1C(=O)COc2cc(F)c(N3C(=O)C4=C(CCCC4)C3=O)cc21`, the “activation” value was 0.102% (inactive).
The same measure, in the same setting: for `CNC(=O)Oc1c(C(C)(C)C)cc(C)cc1C(C)(C)C` the value was 4.84% (inactive).
Still for that read-out and setting: for `O=CNC(N1CCN(C(NC=O)C(Cl)(Cl)Cl)CC1)C(Cl)(Cl)Cl` (configuration not stated) the value was 10.4% (inactive).
For `c1cc2c(c(N3CCNCC3)c1)OCCO2`, the “activation” value was 0.805% (inactive).
Still for that read-out and setting: for `O=C(Nc1ccccc1)c1ccccc1I` the value was -14.5% (inactive).
`Nc1ccccc1Cl`: the “activation” value is 0.136% (inactive).
Consider `CCCCOP(=O)(O)OCCCC`, for which the “activation” value was 2.74% (inactive).
Still for that read-out and setting: for `CCN(CC)C(C)C(=O)c1ccccc1` (configuration not stated) the value was 10.9% (inactive); for `Cc1ccccc1CO[C@@H]1C[C@@]2(C(C)C)CC[C@]1(C)O2`, -7.41% (inactive); for `c1cc[c]([Hg][c]2ccccc2)cc1`, -13.1% (inactive).
Take `O=C(CCCN1CCC(n2c(=O)[nH]c3ccccc32)CC1)c1ccc(F)cc1`: the “activation” value is -0.0007% [at 29.2 µM] (inactive).
In the case of `COc1ccc2c(c1OC)CN1CCc3cc4c(cc3C1C2)OCO4` (configuration not stated), the “activation” value is 4.48% [at 29.2 µM] (inactive).
In the case of `CC(COc1ccc(Oc2ccccc2)cc1)Oc1ccccn1` (configuration not stated), the “activation” value is -9.9% (inactive).
On the same count and under the same terms, the figure for `CCOP(=O)(OCC)OP(=O)(OCC)OCC` is -0.112% (inactive).
Same read-out and setting: for `O=C(O)c1ccc2[nH]cc(CCCCN3CC=C(c4ccccc4)CC3)c2c1` the value was 0.0701% (inactive).
On the same count and under the same terms, the figure for `CCOP(=S)(OCC)Oc1ncn(-c2ccccc2)n1` is -7.8% (inactive); for `CC(Cl)(Cl)[N+](=O)[O-]` it is -0.836% (inactive); for `CC1(C)COP(Oc2ccccc2)OC1` it is 5% (inactive).
For `CCC(C)(C)c1cc(-n2nc3ccccc3n2)c(O)c(C(C)(C)CC)c1`, the “activation” value is 8.96% [at 79.1 µM] (inactive).
Take `CC(C)CC#N`: the “activation” value was 0.0887% [at 79.1 µM] (inactive).
The same measure, in the same setting: the figure for `COc1cc(OC)nc(Oc2cccc(Oc3nc(OC)cc(OC)n3)c2C(=O)O)n1` is -0.141% (inactive); for `COC(=O)c1c(C(F)F)nc(C(F)(F)F)c(C2=NCCS2)c1CC(C)C` it is -5.92% (inactive).
In the case of `CCCCCCI`, the “activation” value is 0.286% (inactive).
Same read-out and setting: for `Cc1cnc[nH]1` the value was 0.738% (inactive); for `O=[N+]([O-])c1cccc2c([N+](=O)[O-])cccc12`, -12.7% [at 79.1 µM] (inactive).
In the case of `COC(=O)C(c1ccccc1)C1CCCCN1` (configuration not stated), the outcome was inactive.
Regarding `N#CC(CCc1ccc(Cl)cc1)(Cn1cncn1)c1ccccc1` (configuration not stated), the “activation” value is 7.6% (inactive).
The same measure, in the same setting: the figure for `O=NN1CCCCC1` is 5.99% (inactive); for `N#CC(Cl)(Cl)Cl` it is 0.0654% (inactive).
Still for that read-out and setting: for `O=C(N[C@H]1CN2CCC1CC2)c1cc2ccoc2cn1` the value was 2.94% (inactive).
The same measure, in the same setting: the figure for `COP(N)(=S)Oc1ccccc1C(=O)OC(C)C` (configuration not stated) is -6.1% (inactive); for `CC(C)(C)NCC(O)c1cc(Cl)c(N)c(Cl)c1` (configuration not stated) it is 2.71% (inactive).
